Among the data in PubChem BioAssay AID504840 (Johns Hopkins Ion Channel Center, 2011) are outcome values, retold here.

The whole screen tested about 1,500 compounds, of which about 890 (59%) were called active.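 How the source made its calls: active means inhibition of the choline-evoked signal at any tested dose together with a fitted dose-response curve; inactive means no inhibition at any dose or no curve.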 The set was probably picked from earlier hits. A selection follows. Entries that show only a call come without a potency. Potency and affinity values are given separately.

High affinity choline transporter 1 (Homo sapiens), sequence (Q9GZV3 whole entry, looked up): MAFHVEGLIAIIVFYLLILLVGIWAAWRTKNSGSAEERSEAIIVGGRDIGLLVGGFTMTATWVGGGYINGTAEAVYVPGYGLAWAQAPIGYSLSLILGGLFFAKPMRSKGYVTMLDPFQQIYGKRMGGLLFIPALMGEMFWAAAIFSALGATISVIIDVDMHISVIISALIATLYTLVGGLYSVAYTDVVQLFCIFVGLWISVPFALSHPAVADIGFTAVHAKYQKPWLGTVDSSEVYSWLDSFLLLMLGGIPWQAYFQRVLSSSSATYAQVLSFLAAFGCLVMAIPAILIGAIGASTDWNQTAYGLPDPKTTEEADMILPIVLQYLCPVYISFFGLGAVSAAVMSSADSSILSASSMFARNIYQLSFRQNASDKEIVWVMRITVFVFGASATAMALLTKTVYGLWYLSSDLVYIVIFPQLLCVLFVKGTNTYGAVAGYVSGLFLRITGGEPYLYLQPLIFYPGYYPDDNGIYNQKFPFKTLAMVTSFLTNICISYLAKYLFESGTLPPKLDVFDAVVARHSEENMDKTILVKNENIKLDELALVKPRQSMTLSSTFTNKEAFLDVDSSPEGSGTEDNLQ

The experiment concerns the target High affinity choline transporter 1 (Homo sapiens) (UniProt Q9GZV3). The experiment in a line: CHT inhibitors, dose response, cell-based, 5-point CRC, membrane potential dye (AID 504840). As to conditions: HEK293-CHT, choline-induced depolarization, CHT with LV-to-AA double alanine mutation; series mostly up to 37 µM.
In the case of `CS(=O)(=O)n1nc(OC(=O)c2cccc3ccccc23)cc1N`, the compound was classed as inactive.

For `COc1ccc(Cc2nnc(NC(=O)c3ccccc3[N+](=O)[O-])s2)cc1`, the outcome was inactive.

In the case of `O=C(O)c1ccccc1NSc1ccccc1[N+](=O)[O-]`, the compound was called inactive.

Turning to `COc1ccc(C(CCN2CCCC(C)C2)c2c(OC)cc(OC)c3c(-c4ccccc4)cc(=O)oc23)cc1` (stereo not drawn), the compound was classed as inactive.

As for `COc1ccc(C(CCN2CCCC2)c2c(OC)cc(OC)c3c(-c4ccccc4)cc(=O)oc23)cc1` (stereo not drawn), the call was inactive.

With `COc1cc(OC)c2c(-c3ccccc3)cc(=O)oc2c1C(CCN1CCCC(C)C1)c1ccc(N(C)C)cc1` (stereo not drawn), the outcome was inactive.

`COc1cc(OC)c2c(-c3ccccc3)cc(=O)oc2c1C(CCN1CCCCC1)c1ccc(N(C)C)cc1` (stereo not drawn): the call was inactive.

On to `COc1cc(OC)c2c(-c3ccccc3)cc(=O)oc2c1C(CCN1CCCC1)c1ccc2c(c1)OCO2` (stereo not drawn), for which the compound was classed as inactive.

For `COc1cc(OC)c2c(-c3ccccc3)cc(=O)oc2c1C(CCN1CCCCC1)c1ccc2c(c1)OCO2` (stereo not drawn), the compound was called inactive.

Regarding `O=C(Nc1nonc1-c1ccc(Cl)cc1)c1ccco1`, the outcome was inactive.

Consider `Cc1ccc[n+](CC(=O)Nc2cc(C(F)(F)F)ccc2N2CCOCC2)c1`, for which the result was inactive.

As for `CC(=O)N1CCN(S(=O)(=O)c2cccc(C(=O)NC3CCC(C)CC3)c2)CC1` (stereo not drawn), the compound was classed as inactive.

In the case of `COc1ccc(N(C)S(=O)(=O)c2cccc(C(=O)NC3CCC(C)CC3)c2)cc1` (stereo not drawn), the call was inactive.

With `CC1CCCC(NC(=O)c2cccc(N3CCCC3=O)c2)C1C` (stereo not drawn), the compound was classed as inactive.

Consider `CN1CCN(S(=O)(=O)c2cccc(C(=O)NC3CCCc4ccccc43)c2)CC1` (stereo not drawn), for which the compound was classed as inactive.

With `Cc1cc(C)nc(SCc2cc(=O)c(OC(=O)c3cc([N+](=O)[O-])ccc3Cl)co2)n1`, the result was inactive.

As to `Cc1ccnc(SCc2cc(=O)c(OC(=O)c3ccc(S(=O)(=O)N(C)C)cc3)co2)n1`, the compound was classed as inactive.

Regarding `O/N=C/c1ccnc(SCc2ccccc2)n1`, the compound was classed as inactive.

With `CCCCNS(=O)(=O)c1ccc2nc(SCC(=O)c3ccccc3OC)[nH]c2c1`, the outcome was inactive.

Take `Cc1cc(=O)[nH]c(SCC(=O)c2ccc(C)c(C)c2)n1`: the compound was classed as inactive.

Take `C=CCNS(=O)(=O)c1ccc(N2C(=O)c3ccccc3C2=O)cc1`: the compound was classed as inactive.

With `CC(NC(=O)c1ccc(N2CCNCC2)c([N+](=O)[O-])c1)C12CC3CC(CC(C3)C1)C2` (stereo not drawn), the outcome was inactive.

Regarding `Cc1[nH]n(-c2cccc(Cl)c2)c(=O)c1-c1ccccc1`, the compound was called inactive.

For `COc1ccc2c(c1)CC(C)C/C2=N\NC(=O)c1ccco1` (stereo not drawn), the compound was called inactive.

In the case of `NC(=O)CC(NC(=O)c1ccc(Br)cc1)c1ccc(N2CCCCCC2)c([N+](=O)[O-])c1` (stereo not drawn), the result was inactive.

As for `NC(=O)CC(NC(=O)c1ccccc1)c1ccc(N2CCc3ccccc3C2)c([N+](=O)[O-])c1` (stereo not drawn), the compound was called inactive.

For the compound `NC(=O)CC(NC(=O)c1ccc(Br)cc1)c1ccc(N2CCCCCCC2)c([N+](=O)[O-])c1` (stereo not drawn), the compound was called inactive.

With `CCC(CC)Nc1ccc(C(CC(N)=O)NC(=O)c2ccccc2)cc1[N+](=O)[O-]` (stereo not drawn), the result was inactive.

For `COC(=O)CCCCCCCCCC[N+]1(C)CCCCC1`, the call was inactive.

With `O=S(=O)(Nc1nc2ccccc2s1)c1ccc(Br)s1`, the outcome was inactive.

Regarding `COc1ccc(CN2CCN(CC=C(C)C)C(CCO)C2)cc1Cn1cccn1` (stereo not drawn), the compound was classed as inactive.

As for `O=C(O)c1ccc(/C=C2\COc3ccccc3C2=O)cc1`, the result was inactive.

Take `O=C(O)c1ccc(-c2nc(-c3ccccc3Cl)cs2)cc1`: the compound was called inactive.

As to `Cc1cc(C)c2nc(N3CCCN(C(=O)c4cnccn4)CC3)c(C#N)cc2c1`, the outcome was inactive.

As to `Cc1ccc(Nc2nnc(-c3ccc(N4CCOCC4)c([N+](=O)[O-])c3)c3ccccc23)cc1`, the result was inactive.

As for `CN1/C(=C\C=Nc2cc(S(=O)(=O)N3CCOCC3)ccc2N2CCOCC2)C(C)(C)c2ccccc21`, the outcome was inactive.

`Cc1ccc(C(=O)N/C(=C\c2cccs2)C(=O)NC2CCCCC2)cc1`: the call was inactive.

On to `O=C(CSc1nc(C(F)(F)F)cc(=O)[nH]1)Nc1cccc2ccccc12`, for which the result was inactive.

As for `Cc1ccc(S(=O)(=O)/N=C(/NC(=S)Nc2c(C)n(C)n(-c3ccccc3)c2=O)c2ccccc2)cc1`, the outcome was inactive.

With `CCc1nnc(NC(=O)CSc2nnc(-c3ccccc3OC)n2-c2ccccc2)s1`, the call was inactive.

In the case of `O=C1c2cccc3c(Nc4ccccc4Cl)c([N+](=O)[O-])cc(c23)C(=O)N1CCO`, the compound was called inactive.

As for `C=Cn1cc[n+](CC(=O)c2ccc(-c3ccccc3)cc2)c1`, the compound was classed as inactive.

As to `COCCNc1nc(-n2nc(C)cc2C)nc2sc3c(c12)CCCC3`, the outcome was inactive.

Turning to `CCOC(=O)C(Cc1ccccc1)NC(=O)CCCC(=O)c1ccccc1` (stereo not drawn), the compound was classed as inactive.

Consider `Cc1ccc(-c2nn(-c3ccccn3)c(=O)c3ccccc23)cc1`, for which the result was inactive.

As to `COc1ccc(NC(=O)c2sc(N)nc2-c2ccccc2)cc1`, the call was inactive.

Consider `O=C(CCC1CCCN(c2ncccn2)C1)NCc1ccc(F)c(F)c1` (stereo not drawn), for which the compound was called inactive.

For the compound `Cn1c(CN2CCN(CCO)CC2)c(C#N)c2ccccc21`, the compound was classed as inactive.

In the case of `S=c1[nH]c2cc(Cl)ccc2s1`, the outcome was inactive.

In the case of `Cc1cc(C)nc(NS(=O)(=O)c2ccc(NC(=O)C3COc4ccccc4O3)cc2)n1` (stereo not drawn), the call was inactive.

With `CN(Cc1nc(-c2cccnc2)no1)S(=O)(=O)c1ccc(Br)cc1`, the outcome was inactive.

For the compound `O=[N+]([O-])c1ccc(SCCc2ccccn2)cc1`, the compound was called inactive.

Take `O=C1CSC(=S)N1/N=C/c1c(F)cccc1F`: the compound was called inactive.

For the compound `O=[N+]([O-])c1ccc(N2CCCCC2)nc1`, the outcome was inactive.

For the compound `CCc1c(C)nc2ncnn2c1N1CCN(S(=O)(=O)c2ccc(OC)cc2)CC1`, the compound was classed as inactive.

As to `c1ccc(-c2ccccc2OCc2nnc3n2CCC3)cc1`, the result was inactive.

With `O=C(NNC(=S)NC1CCCCC1)c1ccccc1O`, the outcome was inactive.

With `Cc1ccc2c(c1)C1CN(C)CCC1N2C(=O)c1ccccc1NS(=O)(=O)c1cccc(C(F)(F)F)c1` (stereo not drawn), the result was inactive.

For the compound `CN1CCN(c2ncc(CN3C(=O)c4ccccc4C3=O)s2)CC1`, the outcome was inactive.

Regarding `Cc1cccc(C(=O)Nc2sc(-c3ccccc3)cc2C(=O)O)c1`, the compound was called inactive.

As for `CCc1cccc(CC)c1NC(=O)c1cccc(NC(=O)c2ccccc2)c1`, the outcome was inactive.

Turning to `COc1cc(CCC(=O)OCC(=O)NCc2ccc(Cl)cc2)cc(OC)c1OC`, the call was inactive.

As to `Cc1ccccc1C(=O)OC(C)CN1CCN(C)CC1` (stereo not drawn), the call was inactive.

For `CC(C)NS(=O)(=O)c1ccc(CCC(=O)N2CCc3ccccc3C2)cc1`, the compound was called inactive.

Turning to `Cc1ccc(-c2csc(NC(=O)c3ccc(Br)cc3)c2C(=O)O)cc1`, the compound was called inactive.

Regarding `Cc1ccc(-c2csc(NC(=O)c3ccc(F)cc3)c2C(=O)O)cc1`, the outcome was inactive.

Consider `COc1cc(C(=O)Nc2scc(-c3ccc(C)cc3)c2C(=O)O)cc(OC)c1OC`, for which the compound was classed as inactive.

In the case of `O=C(COC(=O)C1(c2ccccc2F)CCCC1)N1CCN(C(=O)c2ccco2)CC1`, the outcome was inactive.

With `CC1CCN(C(=O)CCCOc2cc(=O)n(C)c3ccccc23)CC1`, the compound was called inactive.

As to `COc1cc(NC2CCCCC2O)c2nc(-c3ccc(Cl)cc3)ccc2c1` (stereo not drawn), the call was inactive.

On to `CC1CCCCC1NC(=O)Cn1nc(-c2ccccc2)ccc1=O` (stereo not drawn), for which the compound was called inactive.

As for `Cc1c(NC(=S)NC(=O)c2ccc(-c3ccc(Cl)cc3)o2)cccc1C(=O)O`, the result was inactive.

On to `C/C(=N\NC1=NCCN1)c1ccc(Cl)cc1`, for which the call was inactive.

As for `CCCCCNC(=O)c1ccc2c(=O)[nH]c3c(C(=O)NCC4CCCO4)sc(=S)n3c2c1` (stereo not drawn), the call was inactive.

As for `CCOc1cc2[nH]c(=S)n(C(C)C)c(=O)c2cc1OCC`, the compound was called inactive.

Regarding `CCOCCCn1c(=S)[nH]c2cc(C(=O)N3CCN(C4CCCCC4)CC3)ccc2c1=O`, the compound was called inactive.

As for `O=C(N/N=C/c1cn[nH]c1-c1ccc(Cl)cc1)c1ccc([N+](=O)[O-])cc1`, the call was inactive.

On to `CCOC(=O)C(C)Sc1nnc(NC(=O)c2cccc([N+](=O)[O-])c2C)s1` (stereo not drawn), for which the compound was classed as inactive.

Consider `Cc1ccc(C(=O)NCC(=O)OCC(=O)Nc2ccccc2C#N)s1`, for which the compound was classed as inactive.

Take `Cc1c(NC(=O)/C=C/c2cn(-c3ccccc3)nc2-c2ccccc2)c(=O)n(-c2ccccc2)n1C`: the compound was classed as inactive.

In the case of `Cc1cccc(N2CCN(C(=O)COc3cc(=O)n(C)c4ccccc34)CC2)c1C`, the outcome was inactive.

Take `CN(C)CCNC(=O)C(=O)NCC(c1ccc2c(c1)OCO2)N1CCN(c2ccc(F)cc2)CC1` (stereo not drawn): the result was inactive.

Consider `COc1ccccc1C(=O)NC(C)c1cccc2ccccc12` (stereo not drawn), for which the call was inactive.

For the compound `O=S(=O)(Nc1nc2ccccc2s1)c1ccc(Cl)nc1`, the result was inactive.

Regarding `O=C(NC1CCCCC1)N(Cc1ccccc1)Cc1ccco1`, the call was inactive.

Consider `CCN(Cc1ccccc1)S(=O)(=O)c1cc(C(=O)O)ccc1OC`, for which the compound was called inactive.

Regarding `CCc1ccc(OCc2n[nH]c(=S)n2Cc2ccccc2)cc1`, the call was inactive.

Regarding `O=C(NNC1=C(C(=O)C(F)(F)F)CCC1)c1ccc(Cl)cc1`, the result was inactive.

Regarding `CCc1ccc2c(c1)C1(NN=C(c3ccc(C)cc3)S1)C(=O)N2` (stereo not drawn), the outcome was inactive.

Turning to `CCc1ccc2c(c1)C1(NN=C(c3ccccc3)S1)C(=O)N2` (stereo not drawn), the compound was classed as inactive.

With `Cc1oc2c(F)c(F)c(F)c(F)c2c1S(=O)(=O)Nc1cccc(C(F)(F)F)c1`, the compound was classed as inactive.

For the compound `CC(/C=C1\SC(=S)N(C(C(=O)O)c2ccccc2)C1=O)=C\c1ccccc1` (stereo not drawn), the compound was classed as inactive.

`Cc1noc(NS(=O)(=O)c2ccc(NC(=O)c3oc4ccc(Cl)cc4c3C)cc2)c1C`: the compound was called inactive.

As to `Nc1c(C(=O)NCCN2CCOCC2)c2nc3ccccc3nc2n1CCc1ccccc1F`, the result was inactive.

Consider `O=C(Nc1cccc(C(F)(F)F)c1)C1CCN(S(=O)(=O)c2cccnc2)CC1`, for which the call was inactive.

Take `O=C(CSc1ccc2ccccc2c1)Nc1ccncc1`: the compound was called inactive.

As for `CCc1nnc(NC(=O)CSc2ncc(-c3ccccc3)n2C)s1`, the result was inactive.

`COc1ccc(Br)cc1C(=O)NC(=S)Nc1ccc(Cl)c(C(=O)O)c1`: the compound was called inactive.

With `O=C(NNC(=S)Nc1ccc(Br)cc1)c1ccccc1Br`, the compound was called inactive.

For the compound `CC(Oc1ccc(Cl)cc1)C(=O)NNC(=S)NC(=O)c1ccco1` (stereo not drawn), the compound was classed as inactive.

Consider `CCCc1cc(=O)[nH]c(SCc2nc3ccccc3s2)n1`, for which the result was inactive.

For the compound `O=C(CCc1ccccc1)c1c(O)cc(O)cc1O`, the result was inactive.

As to `COc1ccccc1-c1coc2cc(O)cc(O)c2c1=O`, the outcome was inactive.
